Compound activity: PubChem, several laboratories
Hits are enriched below; roughly 2.7% of the tested compounds scored in any of these assays.
KKLEB cytotox: counter-screen for CF NF-kB inhibitors: cytotoxicity; KKLEB CF airway cells viability, ATPlite luminescence, overnight; stronger effect = lower value; cells stimulated with P. aeruginosa culture filtrate; activity change (cytotoxicity), % at 5 µM; 360,000 tested, 0.36% active;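 active means corrected activity change at or below -50% at 5 µM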
CF NFkB inh: inhibitors of cystic fibrosis induced NF-kB; AID 588850; 360,000 tested, 0.86% active; KKLEB NF-kB-GFP reporter, PAF-induced, GFP fluorescence overnight; inhibition, % at 5 µM;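 active means at least 50% inhibition at 5 µM, scaled per plate between neutral and stimulator controls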;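 further: PAF is a Pseudomonas aeruginosa culture filtrate used as stimulus; plate controls were PAF-stimulated DMSO wells for no effect and unstimulated DMSO wells for full effect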
TRPM1 prom inh: inhibitors of MITF-driven TRPM1 promoter in melanoma cells | inhibition, % at 12.5 µM | 330,000 tested, 0.83% active | SK-MEL-5 TRPM1 promoter luciferase, 24 h | AID 488899;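 active means mean inhibition across replicates of 60% or more, whatever share of single replicates reaches that level; inconclusive means some that reach 60%, reason not given; inactive means mean inhibition across replicates below 60%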
HIF-2a inh: blocks HIF-2a reporter activity. inhibition, % at 18.8 µM. 360,000 tested, 0.72% active. 786-0 RCC cells HIF-2a reporter, luciferase luminescence, overnight. AID 624352;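 active means inhibition of the luminescence signal of 40% or more relative to plate controls, in a single-dose primary screen at 18.75 µM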
Peg3 prom inh: inhibitors of Peg3 promoter; HeLa PEG-Prom luciferase reporter, luminescence, overnight; inhibition, % at 20 µM; 360,000 tested, 1.7% active;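 active means inhibition of at least 50% at 20 µM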
Shn3 3UTR inh: Schnurri-3 reporter inhibition in Clone20 osteoblasts; Clone20 osteoblast Shn3 3'UTR firefly luciferase, 24 h; inhibition, % at 12.5 µM; 360,000 tested, 0.52% active; AID 588674;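 active means mean inhibition of at least 75% with every replicate also reaching 75%; inconclusive means mean inhibition at least 75% but some replicate below; inactive means mean inhibition below 75%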;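 further: 0% = median of neutral control wells and 100% = pilot-screen positive control compound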
CF NFkB inh conf: CF NF-kB inhibition confirmation, single concentration. shares compounds with CF NFkB inh. KKLEB CF airway cells, PAF-induced NF-kB-GFP fluorescence, overnight. inhibition, % at 5 µM. 1,300 tested, 64% active; in the data active means inhibition above about 40%;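 further: stimulus PAF is a Pseudomonas aeruginosa filtrate and not platelet activating factor; plate controls were DMSO wells with stimulus for no effect and unstimulated DMSO wells for full effect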
Active calls of the source: *; u = inconclusive; x = no result shown.

SMILES	KKLEB cytotox	CF NFkB inh	TRPM1 prom inh	HIF-2a inh	Peg3 prom inh	Shn3 3UTR inh	CF NFkB inh conf
Cc1cc(C)n(-c2ccc(NC(=O)C3CCN(Cc4ccccn4)CC3)cc2)n1	-9.6	-3.7	-5.2	4.6	-2.1	-4.5	x
CCOCC(=O)NC1CCc2cc(OC(=O)COCC)c(OC)c(OC)c2-c2ccc(SC)c(=O)cc21 (centres undefined)	-28.3	52.0*	56.4	29.5	-15.6	9.2	83.5*
Cc1ccc(S(=O)(=O)NCc2ccccc2)cc1C(=O)N1CCN(S(=O)(=O)c2ccccc2F)CC1	-7.7	-6.7	x	2.7	9.7	-13.2	x
C=C1C(=O)OC2C=C(CO)CCC=C(CO)CC(OC(=O)C(C)C)C12 (centres undefined)	-15.4	87.3*	30.5	9.4	63.5*	-22.6	45.0*
CCCCC(=O)/C=C/n1c(=S)oc2ccccc21	-36.3	90.2*	11.6	-43.3	100.6*	-46.6	-142.9
COc1cc(OC)c2ccc(=O)oc2c1C(CCN1CCCC1)c1ccc(N(C)C)cc1 (centres undefined)	-6.5	1.4	2.9	1.6	-48.5	-19.6	x
Fc1cccc(Cl)c1/C=N/Nc1c(Cl)cncc1Cl	-12.6	52.8*	-20.4	-94.6	-60.4	0.9	67.0*
CC1CCN(Cc2c(C(=O)N/N=C/c3ccc(C(C)(C)C)cc3)nnn2-c2nonc2N)CC1	-41.0	52.9*	22.9	23.5	106.1*	56.9	62.5*
CCCCC(=O)Nc1ccc(C(N)=O)cc1	-0.5	7.6	8.3	-16.6	-22.7	21.7	x
CC(C)N(C(=O)[C@H]1C[C@H](CC(=O)NCc2cccc(C(F)(F)F)c2)C(=O)N2CCc3c([nH]c4ccc(Cl)cc34)[C@]12C)C(C)C	-41.2	60.0*	27.7	-16.2	59.1*	11.9	39.5
CCC(COC)Oc1cc(NCc2ccccc2)c2ncn(C(C)C)c2c1 (centres undefined)	-14.6	65.7*	6.2	12.2	0.3	20.7	19.7
O=C(/C=C/c1cccc([N+](=O)[O-])c1)n1cnc2ccccc21	-3.2	82.4*	66.6*	27.7	100.4*	91.9*	66.9*
CCN1C(=O)N2C[C@H]3CON(C)[C@H]3C[C@H]2c2ccccc21	-4.7	-31.7	x	-5.2	9.3	-14.7	x
COc1ccc(Cc2c(-c3ccco3)nc3ccc(Br)cn23)c(C)c1	-25.7	53.4*	x	-20.9	4.7	7.1	-13.1
CCn1c(SCC(=O)c2c(N)n(C3CC3)c(=O)[nH]c2=O)nnc1-c1ccoc1C	-15.9	8.7	-1.6	11.3	13.4	-22.4	x
COc1ccc(COC(=O)C2=C(C)NC(=O)NC2c2ccc(OC)cc2)cc1 (centres undefined)	7.8	52.8*	-5.3	26.5	33.5	12.7	51.2*
Cc1c(C(=O)NCC2CCCO2)oc2ccc(S(=O)(=O)N3CCCCC3)cc12 (centres undefined)	2.1	10.6	-2.9	4.2	15.1	0.8	x
O=[N+]([O-])c1ccc2ncnc(Nc3ccc4c(c3)OCCO4)c2c1	-17.2	64.7*	-1.5	13.8	-3.7	15.2	37.5
N#C/C(=C\N1CCCCC1)S(=O)(=O)c1ccc(Cl)cc1	5.8	-0.7	x	22.4	15.1	0.3	x
Cc1ccc(-c2cccc(C(=O)NCCc3ccccc3)n2)c2ccccc12	-22.9	37.1	-17.6	-57.8	-48.8	-2.0	x
CCc1ccccc1NC(=O)CNC(=O)c1ccc(-n2cncn2)c([N+](=O)[O-])c1	2.3	-4.9	5.5	7.5	5.4	-1.6	x
Cn1c(NCC(O)c2ccccc2)nc2c1c(=O)n(Cc1ccc(Cl)cc1)c(=O)n2C (centres undefined)	9.2	0.9	1.3	1.9	39.5	-3.4	x
Cc1ccc(C(=O)NCCC(=O)N2CCC3(CC2)NCCc2[nH]cnc23)cc1C	17.7	-23.9	-12.7	6.3	5.4	11.8	x
CC(=O)c1c(C)oc2ccc(N(C(C)=O)S(=O)(=O)c3ccc(Br)cc3)cc12	-11.8	9.7	4.5	6.5	46.6	31.4	x
CC(C)(C)c1ccc(NC(=O)CON=C(N)c2ccccc2)cc1	12.1	1.0	-6.9	0.7	-4.5	4.9	x
